Source: the supplement of paper PMC11732987, “Enantioselective OTUD7B fragment discovery through chemoproteomics screening and high-throughput optimisation” (Communications Chemistry, 2025)

Key:
Test in all cases: log2 ratio of Biotin-Ahx-Ub-VS probe labelling (fragment/DMSO); higher = less target engagement (more negative = stronger competition), active = hit call of the paper (q ≤ 0.05, log2 ratio ≤ -1)
Settings in all cases: compound concentration: 200 uM; treatment time: 3 h
USP19 = biological target: T1, USP19 (UniProt O94966)
T1 sequence (whole entry): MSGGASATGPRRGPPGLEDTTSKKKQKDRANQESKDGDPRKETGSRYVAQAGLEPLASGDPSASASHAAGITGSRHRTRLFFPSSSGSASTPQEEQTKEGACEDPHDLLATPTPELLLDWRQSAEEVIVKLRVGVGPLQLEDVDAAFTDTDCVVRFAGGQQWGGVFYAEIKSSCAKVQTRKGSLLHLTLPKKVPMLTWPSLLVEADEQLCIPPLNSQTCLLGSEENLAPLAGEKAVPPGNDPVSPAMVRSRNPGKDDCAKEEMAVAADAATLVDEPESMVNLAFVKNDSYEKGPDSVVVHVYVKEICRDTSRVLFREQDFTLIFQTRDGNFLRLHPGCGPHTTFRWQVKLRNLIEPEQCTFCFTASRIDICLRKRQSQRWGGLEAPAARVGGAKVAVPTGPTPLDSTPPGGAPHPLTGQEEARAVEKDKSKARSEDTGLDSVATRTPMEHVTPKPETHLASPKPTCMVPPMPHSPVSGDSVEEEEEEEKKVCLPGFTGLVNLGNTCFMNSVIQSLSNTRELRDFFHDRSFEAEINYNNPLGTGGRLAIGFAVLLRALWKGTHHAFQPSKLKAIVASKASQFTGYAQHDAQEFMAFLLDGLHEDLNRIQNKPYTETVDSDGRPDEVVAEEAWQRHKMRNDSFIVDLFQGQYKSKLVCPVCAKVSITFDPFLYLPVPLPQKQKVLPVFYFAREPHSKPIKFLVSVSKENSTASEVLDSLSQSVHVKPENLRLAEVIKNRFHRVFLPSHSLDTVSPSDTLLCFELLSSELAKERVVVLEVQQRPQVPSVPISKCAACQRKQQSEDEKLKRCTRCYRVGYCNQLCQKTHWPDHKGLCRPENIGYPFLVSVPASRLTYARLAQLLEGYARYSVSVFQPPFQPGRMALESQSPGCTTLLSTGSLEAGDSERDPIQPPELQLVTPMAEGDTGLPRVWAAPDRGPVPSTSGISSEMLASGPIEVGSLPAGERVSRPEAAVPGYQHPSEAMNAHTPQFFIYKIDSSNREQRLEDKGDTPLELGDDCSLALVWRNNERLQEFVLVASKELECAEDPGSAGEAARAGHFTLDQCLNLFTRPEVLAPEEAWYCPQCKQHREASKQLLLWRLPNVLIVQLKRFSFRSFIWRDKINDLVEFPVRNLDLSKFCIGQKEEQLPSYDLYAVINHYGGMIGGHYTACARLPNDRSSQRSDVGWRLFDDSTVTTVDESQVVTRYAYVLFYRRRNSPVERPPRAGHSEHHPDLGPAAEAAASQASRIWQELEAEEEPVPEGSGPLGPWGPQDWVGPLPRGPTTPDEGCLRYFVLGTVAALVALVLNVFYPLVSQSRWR
Procedure, shortened: (§1)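 Labelled DUBs from HEK293T lysate were NeutrAvidin-enriched, digested with LysC and trypsin, and run by diaPASEF LC-MS/MS. Before that, each 495 µg sample in Tris/CHAPS/IGEPAL buffer with protease inhibitors was treated in triplicate with fragment at 200 µM or vehicle for 3 h, then with Biotin-Ahx-Ub-VS at 0.5 µM final for 1 h. Values are average log2 ratios of fragment over vehicle by unpaired t-test, based on global-median-normalised Spectronaut label-free quantities from proteins with ≥2 unique peptides.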

USP22 = biological target: T2, USP22 (UniProt Q9UPT9)
T2 sequence (whole entry): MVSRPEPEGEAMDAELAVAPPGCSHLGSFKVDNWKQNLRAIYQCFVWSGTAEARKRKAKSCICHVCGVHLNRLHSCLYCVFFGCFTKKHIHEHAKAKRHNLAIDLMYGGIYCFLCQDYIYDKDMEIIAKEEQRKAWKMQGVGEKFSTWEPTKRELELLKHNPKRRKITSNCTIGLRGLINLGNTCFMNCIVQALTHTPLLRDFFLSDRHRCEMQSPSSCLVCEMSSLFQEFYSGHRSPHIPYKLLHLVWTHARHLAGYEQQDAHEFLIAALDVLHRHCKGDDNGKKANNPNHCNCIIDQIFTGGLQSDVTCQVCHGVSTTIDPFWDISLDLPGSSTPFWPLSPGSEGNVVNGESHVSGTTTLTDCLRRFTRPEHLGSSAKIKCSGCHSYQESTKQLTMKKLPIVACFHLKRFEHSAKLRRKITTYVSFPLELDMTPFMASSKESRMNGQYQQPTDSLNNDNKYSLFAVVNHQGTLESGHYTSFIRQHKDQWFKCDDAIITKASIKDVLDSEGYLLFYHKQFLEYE
Procedure, shortened: as §1

USP24 = USP24 (UniProt Q9UPU5)
Sequence of USP24 (Q9UPU5 whole entry): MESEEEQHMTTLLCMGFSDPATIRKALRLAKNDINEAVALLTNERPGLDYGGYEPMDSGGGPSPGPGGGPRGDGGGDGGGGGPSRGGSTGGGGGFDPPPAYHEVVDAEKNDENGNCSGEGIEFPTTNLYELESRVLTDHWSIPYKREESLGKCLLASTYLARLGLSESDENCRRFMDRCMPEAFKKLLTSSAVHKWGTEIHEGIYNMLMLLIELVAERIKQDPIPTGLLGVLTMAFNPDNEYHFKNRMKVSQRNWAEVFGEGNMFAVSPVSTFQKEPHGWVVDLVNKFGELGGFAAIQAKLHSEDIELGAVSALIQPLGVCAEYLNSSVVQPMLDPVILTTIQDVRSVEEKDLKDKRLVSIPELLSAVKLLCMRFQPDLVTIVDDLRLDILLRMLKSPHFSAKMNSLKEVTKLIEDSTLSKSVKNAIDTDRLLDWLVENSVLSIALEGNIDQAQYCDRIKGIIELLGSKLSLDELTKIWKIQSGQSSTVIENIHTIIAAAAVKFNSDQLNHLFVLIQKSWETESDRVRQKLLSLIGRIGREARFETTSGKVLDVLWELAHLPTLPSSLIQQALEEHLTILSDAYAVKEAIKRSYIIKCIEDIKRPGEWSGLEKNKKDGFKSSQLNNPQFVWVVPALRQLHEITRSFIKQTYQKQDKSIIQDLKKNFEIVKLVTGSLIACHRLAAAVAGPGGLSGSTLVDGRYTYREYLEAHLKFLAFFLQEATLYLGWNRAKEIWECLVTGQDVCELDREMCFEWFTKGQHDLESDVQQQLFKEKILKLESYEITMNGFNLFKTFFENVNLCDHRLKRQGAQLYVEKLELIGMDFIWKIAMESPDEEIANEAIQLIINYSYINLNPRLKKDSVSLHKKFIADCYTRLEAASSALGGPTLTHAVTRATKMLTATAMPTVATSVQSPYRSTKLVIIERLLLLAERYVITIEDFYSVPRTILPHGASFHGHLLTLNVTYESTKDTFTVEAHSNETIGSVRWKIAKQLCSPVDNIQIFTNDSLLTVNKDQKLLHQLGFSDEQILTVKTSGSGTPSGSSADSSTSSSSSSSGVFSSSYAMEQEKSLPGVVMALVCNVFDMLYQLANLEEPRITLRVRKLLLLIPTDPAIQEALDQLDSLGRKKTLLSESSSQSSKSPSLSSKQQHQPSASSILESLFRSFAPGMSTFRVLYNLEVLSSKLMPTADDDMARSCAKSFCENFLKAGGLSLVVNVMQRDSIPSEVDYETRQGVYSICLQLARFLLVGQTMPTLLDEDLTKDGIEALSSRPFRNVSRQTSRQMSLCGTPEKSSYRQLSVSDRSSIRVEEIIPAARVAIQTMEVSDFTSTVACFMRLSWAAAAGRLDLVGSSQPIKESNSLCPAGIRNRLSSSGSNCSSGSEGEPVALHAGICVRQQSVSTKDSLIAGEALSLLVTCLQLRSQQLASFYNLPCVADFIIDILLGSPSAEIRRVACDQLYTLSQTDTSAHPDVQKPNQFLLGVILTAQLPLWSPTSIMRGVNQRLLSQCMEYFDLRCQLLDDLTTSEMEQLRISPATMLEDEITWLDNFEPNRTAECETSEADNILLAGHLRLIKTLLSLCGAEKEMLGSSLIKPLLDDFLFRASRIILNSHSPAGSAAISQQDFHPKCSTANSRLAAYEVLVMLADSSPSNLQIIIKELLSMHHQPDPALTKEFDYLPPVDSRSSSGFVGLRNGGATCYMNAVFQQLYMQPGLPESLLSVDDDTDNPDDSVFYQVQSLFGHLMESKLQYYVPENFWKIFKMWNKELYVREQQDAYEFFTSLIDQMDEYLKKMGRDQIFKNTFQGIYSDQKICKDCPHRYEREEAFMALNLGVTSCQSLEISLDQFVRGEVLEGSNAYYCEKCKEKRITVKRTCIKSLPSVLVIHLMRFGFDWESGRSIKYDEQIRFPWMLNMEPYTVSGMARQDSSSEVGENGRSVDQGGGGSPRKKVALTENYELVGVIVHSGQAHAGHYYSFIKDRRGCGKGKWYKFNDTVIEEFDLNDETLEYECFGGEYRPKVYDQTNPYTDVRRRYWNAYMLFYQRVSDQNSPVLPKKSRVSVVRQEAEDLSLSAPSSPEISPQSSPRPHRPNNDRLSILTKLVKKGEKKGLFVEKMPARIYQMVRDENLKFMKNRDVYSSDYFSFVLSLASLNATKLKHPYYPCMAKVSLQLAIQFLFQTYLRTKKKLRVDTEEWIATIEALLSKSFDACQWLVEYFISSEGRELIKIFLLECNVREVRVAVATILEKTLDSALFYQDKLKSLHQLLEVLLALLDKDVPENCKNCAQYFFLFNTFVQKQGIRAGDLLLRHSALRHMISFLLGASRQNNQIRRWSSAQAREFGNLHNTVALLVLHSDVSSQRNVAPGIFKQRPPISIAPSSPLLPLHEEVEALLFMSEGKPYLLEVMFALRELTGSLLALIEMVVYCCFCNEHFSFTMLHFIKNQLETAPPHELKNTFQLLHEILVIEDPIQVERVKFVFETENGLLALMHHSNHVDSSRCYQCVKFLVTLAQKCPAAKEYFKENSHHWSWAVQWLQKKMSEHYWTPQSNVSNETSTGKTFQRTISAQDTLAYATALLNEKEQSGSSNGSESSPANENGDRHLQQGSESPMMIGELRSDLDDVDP
Procedure, shortened: as §1

USP25 = biological target: T3, USP25 (UniProt Q9UHP3)
T3 sequence (whole entry): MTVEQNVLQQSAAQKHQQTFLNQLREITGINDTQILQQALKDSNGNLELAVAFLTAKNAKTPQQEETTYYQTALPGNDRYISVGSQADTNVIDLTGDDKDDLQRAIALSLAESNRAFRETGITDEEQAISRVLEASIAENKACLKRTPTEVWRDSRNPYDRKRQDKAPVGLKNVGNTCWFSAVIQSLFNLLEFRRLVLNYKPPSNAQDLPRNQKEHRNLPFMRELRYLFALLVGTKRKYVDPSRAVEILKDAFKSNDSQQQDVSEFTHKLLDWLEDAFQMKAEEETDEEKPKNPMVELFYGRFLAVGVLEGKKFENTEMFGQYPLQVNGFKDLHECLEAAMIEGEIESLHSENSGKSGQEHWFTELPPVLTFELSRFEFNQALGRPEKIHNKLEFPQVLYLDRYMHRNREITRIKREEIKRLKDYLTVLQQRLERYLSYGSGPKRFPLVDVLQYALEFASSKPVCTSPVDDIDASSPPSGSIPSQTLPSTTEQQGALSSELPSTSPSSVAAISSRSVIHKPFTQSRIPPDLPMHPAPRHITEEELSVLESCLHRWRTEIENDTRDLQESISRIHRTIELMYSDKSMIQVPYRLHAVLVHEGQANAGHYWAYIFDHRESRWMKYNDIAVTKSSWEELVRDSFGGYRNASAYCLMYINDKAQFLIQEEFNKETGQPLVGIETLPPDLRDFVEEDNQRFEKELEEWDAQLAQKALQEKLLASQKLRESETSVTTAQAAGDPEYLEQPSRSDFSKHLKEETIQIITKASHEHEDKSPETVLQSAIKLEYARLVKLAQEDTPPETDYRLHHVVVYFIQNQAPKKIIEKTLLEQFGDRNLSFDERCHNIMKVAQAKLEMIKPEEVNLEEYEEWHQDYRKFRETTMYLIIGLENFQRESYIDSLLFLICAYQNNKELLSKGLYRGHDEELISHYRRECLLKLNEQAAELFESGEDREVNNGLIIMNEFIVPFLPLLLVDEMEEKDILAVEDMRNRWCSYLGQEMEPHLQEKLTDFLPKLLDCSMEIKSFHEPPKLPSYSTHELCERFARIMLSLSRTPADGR
Procedure, shortened: as §1

USP28 = biological target: T4, USP28 (UniProt Q96RU2)
T4 sequence (whole entry): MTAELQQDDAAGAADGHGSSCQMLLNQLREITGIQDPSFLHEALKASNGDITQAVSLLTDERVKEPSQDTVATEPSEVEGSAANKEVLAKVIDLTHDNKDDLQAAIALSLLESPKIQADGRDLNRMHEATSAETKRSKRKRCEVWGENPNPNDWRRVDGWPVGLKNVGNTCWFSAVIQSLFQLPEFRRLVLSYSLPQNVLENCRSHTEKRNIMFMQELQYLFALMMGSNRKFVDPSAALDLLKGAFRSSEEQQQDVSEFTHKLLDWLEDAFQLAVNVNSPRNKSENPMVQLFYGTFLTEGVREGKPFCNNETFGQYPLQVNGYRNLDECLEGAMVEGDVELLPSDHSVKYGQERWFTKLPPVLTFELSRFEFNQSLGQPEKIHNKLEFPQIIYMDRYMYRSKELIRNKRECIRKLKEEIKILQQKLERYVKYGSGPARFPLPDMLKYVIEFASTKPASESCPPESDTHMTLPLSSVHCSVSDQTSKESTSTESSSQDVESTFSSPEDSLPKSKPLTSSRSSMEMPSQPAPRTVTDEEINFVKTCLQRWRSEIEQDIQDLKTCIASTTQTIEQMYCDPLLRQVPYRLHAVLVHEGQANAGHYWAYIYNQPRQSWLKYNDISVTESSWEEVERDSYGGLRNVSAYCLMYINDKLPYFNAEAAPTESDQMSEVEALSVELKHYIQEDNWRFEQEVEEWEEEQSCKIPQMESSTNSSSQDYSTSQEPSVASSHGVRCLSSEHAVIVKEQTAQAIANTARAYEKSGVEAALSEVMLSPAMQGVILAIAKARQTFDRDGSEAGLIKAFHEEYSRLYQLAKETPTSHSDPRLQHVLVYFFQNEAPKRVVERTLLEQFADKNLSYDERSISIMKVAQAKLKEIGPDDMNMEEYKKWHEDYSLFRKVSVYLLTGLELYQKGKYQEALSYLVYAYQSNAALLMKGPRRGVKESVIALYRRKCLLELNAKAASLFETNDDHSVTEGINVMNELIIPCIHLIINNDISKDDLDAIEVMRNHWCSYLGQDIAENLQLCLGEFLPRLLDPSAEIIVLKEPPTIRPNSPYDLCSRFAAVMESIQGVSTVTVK
Procedure, shortened: as §1

Measured: log2 ratio of Biotin-Ahx-Ub-VS probe labelling

Cc1nc(-c2cccc(NC(=O)CCl)c2)cs1
inactive: USP19 -0.375 | USP22 -0.0833 | USP24 -0.903 | USP25 -0.554 | USP28 -0.634
